An excerpt weighted towards active compounds, which were near 3.1% of everything screened.
INS-1E GSIS act – primary screen for activators of insulin secretion dependent on glucose, INS-1E cells, GLuc reporter luminescence. activation, % at 16.6 µM. AID 743287. INS-1E GLuc reporter insulin secretion, 2-3 h. actives 0.61% (n = 370,000);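 active = lowest replicate activation of at least 40%, so every replicate reaches that level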;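 note: 0% = median of neutral control wells and 100% = median of IBMX positive control wells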
C2C12 statin – suppression of simvastatin myotoxicity; C2C12 myotubes + simvastatin, ATP luminescence, 48 h; scaled: DMSO 0, geranylgeraniol control 100; actives 0.78% (n = 330,000); rescue of ATP level, % at 7.49 µM; AID 602340;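 active = mean ATP rescue above about 67%, or every replicate alone reaching that limit, limit read from the data, passing the limit was not always enough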;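 note: myotubes were challenged with 10 µM simvastatin during compound exposure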
HIV Env fusion – inhibitors of HIV Env-mediated cell fusion | HeLa-JRFL Env/CEM21 cell fusion, luciferase | inhibition, % at 12.3 µM | actives 1.1% (n = 360,000) | AID 651610;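 active = mean replicate inhibition score of at least 50 and every replicate individually at or above 50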;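 note: 0% = plate neutral controls and 100% = maraviroc near 300 nM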
PAX8 reporter – lowers PAX8-driven luciferase in RMG-I cells | RMG-I TPO-luciferase reporter, SteadyGlo, 24 h | inhibition, % at 12.6 µM | actives 1.2% (n = 360,000) | AID 652154;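 active = mean replicate inhibition at least 60% with every replicate also reaching 60%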;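 note: luciferase light reporting Pax8 driven TPO promoter activity; plate controls were median of neutral control wells for no effect and mitoxantrone controls for full effect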
miR-122 sensor – miR-122 inhibition in Huh7 cells; Huh7 miR-122 Renilla luciferase sensor, 48 h; neutral wells = 0, positive control = 100; activation (reporter increase), % at 12.5 µM; actives 0.3% (n = 340,000); AID 602342;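 active = mean replicate activation score at least 90 and every replicate individually at or above 90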;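 note: higher luciferase means less miR-122 activity so hits act as miR-122 inhibitors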
EWS-Fli block – inhibitors of EWS/Fli oncoprotein transcriptional activity | inhibition, % at 12.6 µM | AID 651661 | actives 0.67% (n = 350,000) | A673 NR0B1-luciferase reporter, viability-normalised;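 active = mean inhibition of at least 50% after viability correction, with every replicate also passing that limit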;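 note: firefly luciferase signal divided by Alamar Blue viability fluorescence both relative to DMSO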
Starred values were filed as active, the others as inactive; u = inconclusive; x = no result given; ! = a repeat was not active; [ ] = remark or other dose.

SMILES | INS-1E GSIS act | C2C12 statin | HIV Env fusion | PAX8 reporter | miR-122 sensor | EWS-Fli block
Cc1ccc(S(=O)(=O)N(C)C[C@@H]2Oc3ccc(NC(=O)Nc4cccc5ccccc45)cc3CC(=O)N([C@H](C)CO)C[C@@H]2C)cc1 | 7 | 10 | 56*[16.7 µM] | x | -11[16.7 µM] | 18
CO[C@@H]1CN(C)C(=O)c2cc(NC(C)=O)ccc2OC[C@H](C)N(CC2CC2)C[C@@H]1C | 9 | -4 | x | 6 | x | -2
COc1ccc(CN(C)C[C@@H]2Oc3ccc(NC(=O)NC(C)C)cc3CC(=O)N([C@@H](C)CO)C[C@H]2C)cc1 | 16 | 7 | x | -15 | 1[16.7 µM] | x
CC(C)C[C@@H](CO)N(Cc1ccccc1)S(=O)(=O)N(Cc1ccccc1)[C@H](CO)CC(C)C | -54 | 126* | x | x | 16 | x
C[C@@H]1CN([C@H](C)CO)C(=O)Cc2cc(NC(=O)CCCCCC(=O)Nc3ccccc3N)ccc2O[C@@H]1CN(C)Cc1ccc(-c2ccccc2)cc1 | -2 | 29 | 1[16.7 µM] | 27 | -14[16.7 µM] | -13
CCc1ccc(NC(=O)C2=CC(c3ccc(OC)c(OC)c3)=NS(=O)(=O)N2C)cc1 | -6 | 16 | 56* | 29 | 0 | 20
COc1ccc(-c2cc3nc4ccccc4n3c(N)c2C#N)cc1 | 86* | x | -280 | -46 | x | -111
NS(=O)(=O)c1ccc(CNc2ncnc3sccc23)cc1 | 0 | 10 | -8 | 27 | 2 | 2
Cc1ccsc1/C=N\Nc1cn[nH]c(=O)c1Cl | 16 | x | 56* | -42 | -11 | -22
C[C@H](CO)N1C[C@H](C)[C@H](CN(C)C(=O)NC2CCCC2)Oc2ncc(/C=C/c3ccccc3)cc2C1=O | -7 | -1 | 3[16.7 µM] | -19 | 5[16.7 µM] | 1
CSc1ccc(C(=O)C2CCCN(C(=O)c3ccc4c(c3)no[n+]4[O-])C2)cc1 (stereo not drawn) | 42* | 16 | -31 | 11 | 1 | -8
COc1ccc(S(=O)(=O)Nc2ccc3c(c2)CC(=O)N([C@H](C)CO)C[C@@H](C)[C@H](CN(C)C(=O)Nc2ccccc2)O3)cc1 | 9 | 17 | -2[16.7 µM] | -23 | 2[16.7 µM] | -10
COC(=O)Nc1ccc(=O)n(Cc2c(Cl)cccc2Cl)c1 | x | 8 | 50* | 19 | -15 | x
O=C1/C(=C/c2ccccn2)COc2ccccc21 | -7 | x | -6 | 10 | x | 7
CC(=O)NCCc1nc2ccccc2n1Cc1ccc(C)cc1 | 6 | 10 | 15 | 8 | -5 | -1
CCC(=O)Nc1ccc2c(c1)OC[C@H](C)N(C(=O)COC)C[C@H](C)[C@H](OC)CN(C)C2=O | -1 | -1 | 5[16.7 µM] | 4 | x | 1
C[C@@H]1CN([C@H](C)CO)S(=O)(=O)c2ccc(C#CC3CCCC3)cc2O[C@H]1CN(C)C(=O)Cc1ccccc1 | -5 | -36 | -5 | 67*! | 2 | 29
c1ccc(-c2nnc(-c3ccccn3)nc2NC2CCCCC2)cc1 | -18 | x | -264 | 69* | 8 | x
Cc1ccc(-n2nc3c(c2NC(=O)C2CC2)CS(=O)(=O)C3)cc1 | 57* | -2 | -11 | -10 | -5 | -7
N#CC1(NC(=O)Cn2ncc(Cl)c(Cl)c2=O)CCCCC1 | -13 | 14 | -128 | 91* | 9 | u
COc1ccc(S(=O)(=O)Nc2ccc3c(c2)C(=O)N([C@@H](C)CO)C[C@@H](C)[C@@H](CN(C)Cc2ccc4c(c2)OCO4)OCCCC[C@H](C)O3)cc1 | -25 | 90* | -299[16.7 µM] | 38 | -6[16.7 µM] | 13
Cc1ccc(-c2csc3ncnc(NCCN4CCOCC4)c23)cc1 | x | x | u | 3 | 9 | x
COC/C=C/C1=CC2=CC(=O)C(C)(OC(=O)c3cnc4ccccc4n3)C(=O)C2=CN1Cc1ccccc1 (stereo not drawn) | x | -29 | -19 | 80* | 1 | -2
COc1ccc(S(=O)(=O)N(C)C[C@@H]2Oc3ccc(NS(=O)(=O)c4ccc(F)cc4)cc3CC(=O)N([C@H](C)CO)C[C@@H]2C)cc1 | 5 | -18 | 7[16.7 µM] | x | -5[16.7 µM] | -1
Fc1ccc(-c2ccc(C3[C@@H]4CN(Cc5nccs5)C[C@H]3N4)cc2)cc1 (stereo partly drawn) | -8 | x | x | 63*! | x | -3
SMILES | INS-1E GSIS act | C2C12 statin | HIV Env fusion | PAX8 reporter | miR-122 sensor | EWS-Fli block
C[C@H]1CN([C@@H](C)CO)C(=O)Cc2cc(N(C)C)ccc2O[C@@H]1CN(C)Cc1ccc(C(=O)Nc2ccccc2N)cc1 | 26 | 36 | -52[16.7 µM] | 65* | 27[16.7 µM] | 47
CC(=O)Nc1ccc(/C=C(\C#N)S(=O)(=O)c2ccc(C)cc2)cc1 | 60* | 3 | 11 | -2 | -3 | 6
Cc1noc(C)c1S(=O)(=O)Nc1ccc2c(c1)C(=O)N([C@@H](C)CO)C[C@@H](C)[C@@H](CN(C)C(=O)CCCN(C)C)OCCCC[C@@H](C)O2 | 16 | x | -8[16.7 µM] | -35 | -5[16.7 µM] | -4
O=C1/C(=C/c2cccnc2)CCC/C1=C\c1cccnc1 | -44 | x | u | -13 | x | 54*
O=C(N[C@H]1C=C[C@H](CC(=O)N2CCCCC2)O[C@H]1CO)c1cccc(F)c1 | 0 | 2 | -15[16.7 µM] | 4 | x | 5
COc1ccc(CNC(=O)C[C@H]2C[C@@H]3c4cc(NS(C)(=O)=O)ccc4O[C@@H]3[C@H](CO)O2)cc1 | -2 | 4 | x | x | 4[16.7 µM] | -7
COc1ccccc1S(=O)(=O)N[C@@H]1CC[C@H](CC(=O)N2CCCCC2)O[C@H]1CO | 13 | 6 | -7[16.7 µM] | -3 | x | 10
CCCNC(=O)Nc1ccc2c(c1)C(=O)N(C)C[C@H](OC)[C@@H](C)CN(Cc1ccccc1)[C@H](C)CO2 | -28 | 5 | x | x | 4[16.7 µM] | 0
O=C(C[C@H]1C[C@H]2c3cc(NS(=O)(=O)c4ccc(F)cc4)ccc3O[C@H]2[C@@H](CO)O1)NCc1ccc(-c2ccccc2)cc1 | -11 | -65 | 8[16.7 µM] | 53 | 18[16.7 µM] | 46
C[C@H]1CCCCO[C@@H](CN(C)C(=O)Nc2ccc3c(c2)OCO3)[C@@H](C)CN([C@@H](C)CO)C(=O)c2cc(NS(=O)(=O)c3ccc(F)cc3)ccc2O1 | -25 | 62 | 1[16.7 µM] | -1 | 2[16.7 µM] | -8
CN1CCN(CCCNC(=O)c2ccc(/C=C3/Sc4ccccc4N(Cc4cccc(Cl)c4)C3=O)cc2)CC1 | 129* | 58 | 11 | -12 | -7 | 45
Cc1cc(C)c2nc3sc(C(=O)N4CCOCC4)c(N)c3cc2c1 | 0 | -115 | -356 | 69* | 36 | 48
C[C@H]1CN([C@@H](C)CO)C(=O)c2cc(C3=CCCCC3)cnc2O[C@@H]1CN(C)C(=O)Nc1ccc(F)cc1 | -16 | 16 | -54[16.7 µM] | 7 | -29[16.7 µM] | -6
CCCCCCOc1ccc(/C(N)=N/O)cc1 | x | -20 | x | x | -10 | x
CN=C1c2ccccc2CN1c1cccc(C(=O)OC)c1 | 89* | 100* | x | x | 0 | x
O=C(CN1C(=O)c2ccccc2S1(=O)=O)c1ccccc1Cl | 2 | 4 | 83* | 90* | 3 | 82*
C[C@@H]1CCCCO[C@H](CN(C)C(=O)Nc2ccc3c(c2)OCO3)[C@H](C)CN([C@@H](C)CO)C(=O)c2cc(NC(=O)Nc3ccccc3)ccc2O1 | 10 | x | -47[16.7 µM] | 16 | -6[16.7 µM] | -70
CCOC(=O)N1CCN(C(=O)c2ccc3c(=O)n(Cc4ccc(Cl)cc4)c(=S)[nH]c3c2)CC1 | -45 | 82* | 4 | x | 2 | x
CC(Nc1nc(-c2ccc(F)cc2)cs1)c1nc2cc(Cl)c(N3CCCCC3)cc2n1CCCO (stereo not drawn) | 8 | -121 | 78* | 35 | -3 | 2
COC(=O)c1c(NC(=O)CN2CCC3(O)CCCCC3C2c2ccc(OC)cc2OC)sc(C)c1C (stereo not drawn) | x | x | 66* | 14 | x | -12

Assay outcomes deposited in PubChem by Broad Institute.
